# Inconclusive results are not listed. The list shows a part of the results. Where a call stands in place of a potency, no number is given. Activity calls are given as the source filed them. Unless noted, the call rests on the fitted dose curve; in most records, active means well fitted curve in the direction sought with a large enough effect; inconclusive means small, poorly fitted or top-dose-only effect, or another doubt; inactive means no such curve, though single readings can be large; an effect the other way counts as inactive or inconclusive.
# How the values were obtained:
# [1] = biological target: Peroxisome proliferator-activated receptor delta (Homo sapiens) (UniProt Q03181); experiment: qHTS assay for small molecule agonists of peroxisome proliferator-activated receptor delta signaling (AID 588534; calls by dose curve)
# Sequence of Peroxisome proliferator-activated receptor delta (Homo sapiens) (Q03181 whole entry, looked up): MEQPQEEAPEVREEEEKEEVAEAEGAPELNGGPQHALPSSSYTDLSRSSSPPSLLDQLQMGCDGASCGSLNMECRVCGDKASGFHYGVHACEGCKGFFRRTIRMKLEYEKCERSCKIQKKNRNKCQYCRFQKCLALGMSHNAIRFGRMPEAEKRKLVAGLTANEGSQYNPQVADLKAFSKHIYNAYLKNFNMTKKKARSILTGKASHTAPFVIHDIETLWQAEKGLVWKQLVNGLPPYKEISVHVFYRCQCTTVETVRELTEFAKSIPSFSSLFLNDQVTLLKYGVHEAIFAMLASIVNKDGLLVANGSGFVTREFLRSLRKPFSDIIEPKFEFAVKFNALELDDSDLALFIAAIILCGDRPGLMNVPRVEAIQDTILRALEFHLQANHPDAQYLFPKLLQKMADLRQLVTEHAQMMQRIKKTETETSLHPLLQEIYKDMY
# Method in brief: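 Cell-based beta-lactamase reporter assay run in agonist mode: cells seeded and incubated 5 hrs at 37 C, compounds added and incubated 18 hrs at 37 C. CCF4 dye fluorescence read after 2 hrs at RT; EC50 and efficacy from Hill fits.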
# [2] = qHTS assay for small molecule antagonists of peroxisome proliferator-activated receptor delta signaling (AID 588535; active means well fitted inhibition curve with a large enough effect in the signal ratio, with a control signal flat, not every such curve was filed as active; the % refers to the signal ratio;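 on max response: cells co-treated with a PPAR-delta agonist as stimulator during compound exposure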); conditions: HEK293T PPARd-UAS-bla, beta-lactamase FRET ratio, 18 h; 460 nm channel
# Method in brief: (§1)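 GeneBLAzer PPAR-delta-UAS-bla HEK293T cells in medium with 2% charcoal/dextran FBS were preincubated 5 hrs at 37 C, then given compounds, incubated 18 hrs at 37 C, and read by CCF4 beta-lactamase fluorescence; IC50 from Hill fits.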
# [3] = biological target: Peroxisome proliferator-activated receptor delta (Homo sapiens) (UniProt Q03181); experiment: as above
# Method in brief: as §1
# [4] = biological target: Vitamin D3 receptor (Homo sapiens) (UniProt P11473); experiment: qHTS assay for small molecule antagonists of vitamin D receptor signaling (AID 588541; calls by dose curve;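 further: receptor activated by calcitriol during compound treatment; series mostly up to about 77 µM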)
# Sequence of Vitamin D3 receptor (Homo sapiens) (P11473 whole entry, looked up, the tested form may be a part): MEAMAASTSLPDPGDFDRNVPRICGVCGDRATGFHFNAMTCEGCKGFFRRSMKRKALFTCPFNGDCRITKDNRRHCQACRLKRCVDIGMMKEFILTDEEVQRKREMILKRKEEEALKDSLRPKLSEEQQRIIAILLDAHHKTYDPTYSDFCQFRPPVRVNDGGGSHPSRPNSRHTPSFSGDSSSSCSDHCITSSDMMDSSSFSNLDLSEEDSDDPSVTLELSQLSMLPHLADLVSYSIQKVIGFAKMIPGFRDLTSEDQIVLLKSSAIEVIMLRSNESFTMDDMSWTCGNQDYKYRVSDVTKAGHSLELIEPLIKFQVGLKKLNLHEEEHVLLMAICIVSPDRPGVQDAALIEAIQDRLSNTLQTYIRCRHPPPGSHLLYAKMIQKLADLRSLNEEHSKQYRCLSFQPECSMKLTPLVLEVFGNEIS
# Method in brief: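 VDR-UAS-bla HEK293T cells (2000/well, 2% charcoal-stripped FBS) were treated with titrated compounds plus 1-alpha,25-dihydroxyvitamin D3 (50 nM or 3 nM final) for 16 h at 37 C. CCF4 beta-lactamase fluorescence was read; Hill fits gave IC50.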
# [5] = biological target: Vitamin D3 receptor (Homo sapiens) (UniProt P11473); experiment: qHTS assay for small molecule agonists of vitamin D receptor signaling (AID 588543; calls by dose curve)
# Method in brief: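 VDR-UAS-bla HEK293T cells, 2000/well, 2% charcoal-stripped FBS; compound titration 16 h at 37 C; CCF4 beta-lactamase ratio read. Normalized to 50 nM 1-alpha,25-dihydroxyvitamin D3 (100%) and DMSO; Hill fit gives EC50, efficacy.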
# [6] = qHTS assay for small molecule agonists of retinoid X receptor alpha signaling (AID 588544; calls by dose curve); conditions: HEK293T RXRa-UAS-bla, beta-lactamase reporter, 18 h; 530 nm emission
# [7] = biological target: Retinoic acid receptor RXR-alpha (Homo sapiens) (UniProt P19793); experiment: as above
# Sequence of Retinoic acid receptor RXR-alpha (Homo sapiens) (P19793 whole entry, looked up): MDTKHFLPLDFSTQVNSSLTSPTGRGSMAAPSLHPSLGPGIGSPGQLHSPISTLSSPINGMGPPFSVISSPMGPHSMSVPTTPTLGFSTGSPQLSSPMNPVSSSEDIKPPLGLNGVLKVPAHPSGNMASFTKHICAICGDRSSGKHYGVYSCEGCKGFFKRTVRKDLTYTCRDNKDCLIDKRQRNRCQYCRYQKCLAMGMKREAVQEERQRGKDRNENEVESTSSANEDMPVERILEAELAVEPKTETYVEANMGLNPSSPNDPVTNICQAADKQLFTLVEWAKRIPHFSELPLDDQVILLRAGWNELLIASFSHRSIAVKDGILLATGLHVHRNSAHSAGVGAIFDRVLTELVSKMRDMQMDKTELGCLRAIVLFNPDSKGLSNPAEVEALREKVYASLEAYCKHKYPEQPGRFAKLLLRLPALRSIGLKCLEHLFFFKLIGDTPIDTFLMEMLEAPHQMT
# [8] = biological target: Thyroid hormone receptor beta (Homo sapiens) (UniProt P10828); experiment: qHTS assay for small molecule agonists of thyroid hormone receptor beta signaling (AID 588545; calls by dose curve)
# Sequence of Thyroid hormone receptor beta (Homo sapiens) (P10828 whole entry, looked up): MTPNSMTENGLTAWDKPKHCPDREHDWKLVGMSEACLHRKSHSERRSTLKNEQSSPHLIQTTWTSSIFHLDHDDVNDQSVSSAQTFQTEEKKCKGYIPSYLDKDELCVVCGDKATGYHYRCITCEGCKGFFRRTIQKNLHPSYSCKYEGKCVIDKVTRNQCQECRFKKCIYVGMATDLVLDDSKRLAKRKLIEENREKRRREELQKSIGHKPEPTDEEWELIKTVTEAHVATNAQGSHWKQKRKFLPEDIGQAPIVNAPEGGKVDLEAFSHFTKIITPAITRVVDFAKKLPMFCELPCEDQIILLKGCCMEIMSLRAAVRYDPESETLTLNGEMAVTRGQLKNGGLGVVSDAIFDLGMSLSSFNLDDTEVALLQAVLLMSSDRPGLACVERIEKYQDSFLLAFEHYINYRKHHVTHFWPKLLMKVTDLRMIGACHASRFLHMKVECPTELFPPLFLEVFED
# Method in brief: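 Compounds were tested as agonists in TR-UAS-bla-GripTite HEK 293 cells. After 18 hrs at 37 C, CCF4 substrate was added and fluorescence read after 2 hrs at room temperature.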
# [9] = qHTS assay for small molecule antagonists of retinoid X receptor alpha signaling (AID 588546; active means well fitted inhibition curve with a large enough effect in the signal ratio, with a control signal flat, not every such curve was filed as active; the % refers to the signal ratio;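 further: cells stimulated with 9-cis-retinoic acid as agonist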); conditions: HEK293T RXRa-UAS-bla, beta-lactamase ratio, antagonist mode; measured here: W530 green channel, cytotoxicity proxy
# Method in brief: (§2)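 Beta-lactamase reporter inhibition, read as CCF4 fluorescence ratio (ex 405, em 460/530 nm) after 2 h at RT. HEK293T UAS-bla cells, 2500/well, were stimulated with 9-cis-RA at 500 or 100 nM final alongside test compound for 18 h at 37 C.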
# [10] = biological target: Retinoic acid receptor RXR-alpha (Homo sapiens) (UniProt P19793); experiment: as above; conditions: HEK293T RXRa-UAS-bla, beta-lactamase ratio, antagonist mode
# Method in brief: as §2
# [11] = biological target: Thyroid hormone receptor beta (Homo sapiens) (UniProt P10828); experiment: qHTS assay for small molecule antagonists of thyroid hormone receptor beta signaling (AID 588547; active means well fitted inhibition curve with a large enough effect in the signal ratio, with a control signal flat, not every such curve was filed as active; the % refers to the signal ratio;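 further: cells stimulated with 0.4 nM T3 agonist during compound exposure; series mostly up to about 77 µM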); conditions: TR-UAS-bla HEK293, beta-lactamase ratio, antagonist mode, 18 h
# Method in brief: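 TR-UAS-bla GripTite HEK293 cells in 2% charcoal/dextran FBS medium were preincubated 4 h at 37 C, given compound (0.59 nM to 92 uM) plus 0.4 nM T3 (final) for 18 h, then CCF4 for 2 h at RT; Hill fit gave IC50.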
# [12] = qHTS assay for small molecule activators of the p53 signaling pathway (AID 651743; active means well fitted activation curve with a large enough effect in the signal ratio, not every such curve was filed as active; the % refers to the signal ratio; further: series mostly up to about 92 µM); conditions: HCT-116 p53RE-bla, beta-lactamase FRET ratio, 16 h; activation: stronger effect = higher value
# Method in brief: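 p53RE-bla HCT-116 cells with a stably integrated beta-lactamase reporter under p53 response elements were plated, rested 5 hours at 37 C/5% CO2, then exposed to compounds in DMSO for 16 hours at 37 C. LiveBLAzer B/G FRET substrate was read after 2 hours at room temperature.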
# [13] = qHTS assay for small molecule activators of the nuclear factor-kappa B (NF-kB) signaling pathway (AID 651749; active means well fitted activation curve with a large enough effect in the signal ratio; the % refers to the signal ratio; further: series mostly up to about 77 µM); conditions: NF-kB-bla ME-180 cells, beta-lactamase FRET ratio, 16 h; activation: stronger effect = higher value
# Method in brief: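 ME-180 cells stably carrying a beta-lactamase reporter under an NF-kB response element were exposed to compound or DMSO vehicle for 16 hr at 37C, 5% CO2. Pathway activation was read by FRET, since reporter expression disrupts FRET.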
# [14] = qHTS assay for environmental chemicals that activate the Aryl hydrocarbon Receptor (AhR) signaling pathway (AID 651777); conditions: 1A2-DRE human hepatoma cells, luciferase, 24 h; activation: stronger effect = higher value; further: nearly all actives have a fitted effect of over 15% in size
# Method in brief: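 Induction of CYP1A2 transcription through AhR is detected by luciferase in 1A2-DRE hepatoma cells. Compounds or DMSO act for 24 hr at 37 C before a 30 min One-Glo step at room temperature.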
# [15] = biological target: Peroxisome proliferator-activated receptor alpha (Homo sapiens) (UniProt Q07869); experiment: qHTS assay for small molecule agonists of the peroxisome proliferator-activated receptor alpha (PPARalpha) signaling pathway (AID 651778); conditions: PathHunter PPARalpha complementation, chemiluminescence, 6 h; max response: stronger effect = higher value
# Sequence of Peroxisome proliferator-activated receptor alpha (Homo sapiens) (Q07869 whole entry, looked up): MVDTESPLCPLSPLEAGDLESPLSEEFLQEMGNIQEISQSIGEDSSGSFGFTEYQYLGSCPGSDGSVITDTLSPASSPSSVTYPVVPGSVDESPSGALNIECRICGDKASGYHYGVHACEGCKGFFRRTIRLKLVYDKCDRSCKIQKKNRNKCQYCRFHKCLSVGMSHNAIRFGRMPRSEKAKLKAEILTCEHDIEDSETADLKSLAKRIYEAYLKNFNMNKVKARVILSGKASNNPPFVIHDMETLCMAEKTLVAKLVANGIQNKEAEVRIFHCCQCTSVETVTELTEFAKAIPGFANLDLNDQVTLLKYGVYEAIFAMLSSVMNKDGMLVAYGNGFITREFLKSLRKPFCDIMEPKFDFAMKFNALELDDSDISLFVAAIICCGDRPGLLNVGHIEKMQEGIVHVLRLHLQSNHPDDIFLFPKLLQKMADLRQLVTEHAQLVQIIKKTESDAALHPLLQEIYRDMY
# Method in brief: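 Cells plated at 2,000/well and held overnight at 37 C, 5% CO2, then compound added by pin tool for 6 hr; after PathHunter detection reagent and 60 min at room temperature, chemiluminescence from enzyme complementation was read.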
# [16] = qHTS assay for small molecule agonists of the antioxidant response element (ARE) signaling pathway measured by Nrf2-dependant transcriptional activity (AID 720636; active means well fitted curve in the direction sought with a large enough effect in the repeat runs; an effect the other way counts as inactive or inconclusive;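 further: HepG2 cells with an ARE-driven luciferase reporter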)
# Method in brief: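 We exposed ARE-luc HepG2 cells, seeded in assay medium with 1% dialyzed FBS and allowed 6 hr to adhere, to test compounds overnight (16 hr, 37 C) before measuring luciferase with ONE-Glo.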
# [17] = qHTS assay for small molecule agonists of the antioxidant response element (ARE) signaling pathway measured by Nrf2-dependant transcriptional activity - cell viability counter screen (AID 720653; active means well fitted curve in the direction sought with a large enough effect in the repeat runs; an effect the other way counts as inactive or inconclusive); conditions: ARE-bla HepG2 viability, CellTiter-Glo ATP luminescence, 16 h; max response: stronger effect = lower value
# Method in brief: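 ARE-bla HepG2 cells (2,000/well) rested 5 hrs at 37C/5% CO2, then exposed to compounds in DMSO for 16 hrs. Viability was read in the same wells as intracellular ATP by luminescence, 30 min at room temperature after reagent addition.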
# [18] = qHTS assay for cell viability of HEK293 cells (AID 743288); conditions: ATP luminescence (CellTiter-Glo), 18 h; max response: stronger effect = lower value; further: nearly all actives have a fitted effect of over 50% in size
# Method in brief: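 Parental HEK293 cells, 2,000 per well, preincubated at least 5 h at 37 C, then exposed to compounds in DMSO for 18 h at 37 C. Viability by CellTiter-Glo ATP luminescence after 30 min at room temperature.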
# [19] = qHTS assay for cell viability of the p53RE-bla HCT-116 cell line (AID 743292); further: nearly all actives have a fitted effect of over 55% in size
# Method in brief: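 In this qHTS counter-screen, metabolically competent p53RE-bla HCT-116 cells were counted via their ATP content. Compounds were applied for 16 h at 37 C and luciferase-coupled luminescence was measured.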
# [20] = qHTS assay for small molecule activators of the human pregnane X receptor (PXR) signaling pathway (AID 720659; call rule not given here)
# [21] = biological target: Vitamin D3 receptor (Homo sapiens) (UniProt P11473); experiment: qHTS for Inhibitors of the vitamin D receptor (VDR): Hit Validation in Primary Screen (AID 602199); conditions: VDR-coactivator inhibition assay, qHTS confirmation; further: potency means the concentration at half of the fitted maximal effect
# Method in brief: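 Fluorescence polarization assay of VDR binding to Alexa 647-labelled SRC2-3 coactivator peptide: 800nM VDR with 5uM LG19078 agonist, compounds, 2 h at room temperature, read Ex 620 nm/Em 688 nm.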
# [22] = biological target: Vitamin D3 receptor (Homo sapiens) (UniProt P11473); experiment: qHTS for Inhibitors of the vitamin D receptor (VDR): Hit Validation using a Fluorescein Assay (AID 602200); conditions: VDR-coactivator binding, fluorescein fluorescence polarization; further: potency means the concentration at half of the fitted maximal effect
# Method in brief: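 Fluorescence polarization (Ex 495 nm/Em 520 nm) read after 2 h at room temperature, reporting disruption of binding between 1.5 uM VDR-LBD, liganded by 5 uM LG19078, and 5 nM fluorescein-labelled SRC2-3 coactivator peptide (final concentrations).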
# [23] = qHTS for Inhibitors of the vitamin D receptor (VDR): Hit Validation using a Texas Red Assay (AID 602201)
# Method in brief: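 Fluorescence polarization (Ex 595/Em 615 nm) of Texas Red (7 nM) with 1.5 uM VDR-LBD and LG19078 (final concentrations). Compounds were incubated for 2 hours at room temperature.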
# [24] = biological target: Vitamin D3 receptor (Homo sapiens) (UniProt P11473); experiment: qHTS for Inhibitors of the vitamin D receptor (VDR): Hit Validation using a Beta-Lactamase Assay (AID 602202)
# Method in brief: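 Stably transfected HEK293 cells express a VDR–GAL4 DNA-binding-domain fusion driving a UAS beta-lactamase reporter, stimulated by agonist LG190178. Compounds were added 4 h after plating and incubated 18 h. A FRET beta-lactam substrate was then added for 2 h and cleaved substrate emission read at 447 nm.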
# [25] = biological target: Flap endonuclease 1 (Homo sapiens) (UniProt P39748); experiment: qHTS Assay for the Inhibitors of FEN1: Confirmatory Assay for Cherry-picked Compounds (AID 720498); conditions: FEN1 flap cleavage, TAMRA/BHQ2 fluorogenic DNA substrate; further: potency means the concentration at half of the fitted maximal effect; nearly all actives have a fitted effect of over 60% in size
# Sequence of Flap endonuclease 1 (Homo sapiens) (P39748 whole entry, looked up): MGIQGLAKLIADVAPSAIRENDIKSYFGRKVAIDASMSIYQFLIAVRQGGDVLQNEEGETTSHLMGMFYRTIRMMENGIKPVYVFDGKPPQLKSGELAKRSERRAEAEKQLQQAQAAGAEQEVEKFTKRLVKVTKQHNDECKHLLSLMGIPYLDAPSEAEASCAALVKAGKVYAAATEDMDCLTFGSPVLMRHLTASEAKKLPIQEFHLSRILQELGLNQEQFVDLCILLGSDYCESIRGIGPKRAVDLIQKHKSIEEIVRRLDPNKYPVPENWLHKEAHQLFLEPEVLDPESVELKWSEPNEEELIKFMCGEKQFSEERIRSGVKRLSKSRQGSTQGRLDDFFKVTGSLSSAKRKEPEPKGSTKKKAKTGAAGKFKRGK
# Method in brief: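 FEN1 at 10 nM was preincubated with compound for 15 min at room temperature, then 50 nM (final) double-flap DNA substrate was added. TAMRA fluorescence released from the BHQ-2-quenched flap was read at 0 and 15 min (ex 525/em 598 nm).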
# [26] = biological target: DNA polymerase eta (Homo sapiens) (UniProt Q9Y253); experiment: qHTS for Inhibitors of Polymerase Eta: Confirmatory Assay for Cherry-picked Compounds (AID 720502); conditions: Pol eta primer extension, TAMRA/BHQ fluorescence, 10 min; further: potency means the concentration at half of the fitted maximal effect
# Sequence of DNA polymerase eta (Homo sapiens) (Q9Y253 whole entry, looked up): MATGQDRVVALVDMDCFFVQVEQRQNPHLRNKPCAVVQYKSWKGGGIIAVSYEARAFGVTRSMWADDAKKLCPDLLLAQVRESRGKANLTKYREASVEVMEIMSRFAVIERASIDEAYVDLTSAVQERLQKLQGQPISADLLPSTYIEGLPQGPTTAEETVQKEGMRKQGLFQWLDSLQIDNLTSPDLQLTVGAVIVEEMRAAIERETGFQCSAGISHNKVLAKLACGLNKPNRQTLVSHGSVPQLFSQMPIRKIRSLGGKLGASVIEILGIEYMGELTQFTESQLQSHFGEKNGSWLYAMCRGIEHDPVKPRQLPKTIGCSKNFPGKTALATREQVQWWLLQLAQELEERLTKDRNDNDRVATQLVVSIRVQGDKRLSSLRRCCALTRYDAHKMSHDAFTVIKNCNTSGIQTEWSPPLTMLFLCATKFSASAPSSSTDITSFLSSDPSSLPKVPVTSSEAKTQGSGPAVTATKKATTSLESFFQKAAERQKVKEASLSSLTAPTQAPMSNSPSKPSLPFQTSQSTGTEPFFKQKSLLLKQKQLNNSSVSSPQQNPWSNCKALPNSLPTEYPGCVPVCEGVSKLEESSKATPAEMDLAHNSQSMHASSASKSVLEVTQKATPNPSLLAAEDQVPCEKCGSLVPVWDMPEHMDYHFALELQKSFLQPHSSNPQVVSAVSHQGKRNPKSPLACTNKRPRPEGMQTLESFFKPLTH
# Method in brief: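 Compounds are preincubated 15 min at room temperature with 10 nM human Pol eta, with buffer-only wells serving as negative control. Adding 50 nM final substrate starts the reaction, and TAMRA fluorescence is read over 10 min.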
# [27] = biological target: Luciferin 4-monooxygenase (Photinus pyralis) (UniProt P08659); experiment: Biochemical firefly luciferase enzyme assay for NPC (AID 624030);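 further: purified P. pyralis luciferase at 10 nM with luciferin and ATP substrate; series mostly up to about 59 µM; nearly all actives have a fitted effect of over 70% in size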
# Sequence of Luciferin 4-monooxygenase (Photinus pyralis) (P08659 whole entry, looked up): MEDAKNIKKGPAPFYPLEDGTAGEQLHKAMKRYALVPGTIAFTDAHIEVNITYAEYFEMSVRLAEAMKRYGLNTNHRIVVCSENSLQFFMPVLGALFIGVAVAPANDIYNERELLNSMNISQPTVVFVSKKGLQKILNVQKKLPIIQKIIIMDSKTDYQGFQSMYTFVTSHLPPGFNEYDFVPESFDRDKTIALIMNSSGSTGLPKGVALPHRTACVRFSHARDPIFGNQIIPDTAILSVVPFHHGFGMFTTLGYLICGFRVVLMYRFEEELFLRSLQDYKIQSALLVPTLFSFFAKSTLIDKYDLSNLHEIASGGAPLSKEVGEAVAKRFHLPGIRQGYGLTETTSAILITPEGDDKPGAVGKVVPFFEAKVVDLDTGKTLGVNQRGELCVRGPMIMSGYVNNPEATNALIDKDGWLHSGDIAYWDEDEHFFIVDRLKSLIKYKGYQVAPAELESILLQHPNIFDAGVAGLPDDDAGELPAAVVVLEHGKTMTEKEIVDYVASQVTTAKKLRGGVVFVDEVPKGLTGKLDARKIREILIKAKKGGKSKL
# Method in brief: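 Counter-screen for direct inhibition of the luciferase enzyme by approved-drug library compounds, run at 10 nM enzyme in 50 mM Tris acetate (final). Luminescence was read within 5 min of enzyme-buffer addition and normalized to PTC124 versus DMSO (0%).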
# [28] = biological target: Cytochrome P450 3A4 (Homo sapiens) (UniProt P08684); experiment: qHTS Assay for Activators of Cytochrome P450 3A4 (AID 885); further: nearly all actives have a fitted effect of over 65% in size
# Sequence of Cytochrome P450 3A4 (Homo sapiens) (P08684 whole entry, looked up): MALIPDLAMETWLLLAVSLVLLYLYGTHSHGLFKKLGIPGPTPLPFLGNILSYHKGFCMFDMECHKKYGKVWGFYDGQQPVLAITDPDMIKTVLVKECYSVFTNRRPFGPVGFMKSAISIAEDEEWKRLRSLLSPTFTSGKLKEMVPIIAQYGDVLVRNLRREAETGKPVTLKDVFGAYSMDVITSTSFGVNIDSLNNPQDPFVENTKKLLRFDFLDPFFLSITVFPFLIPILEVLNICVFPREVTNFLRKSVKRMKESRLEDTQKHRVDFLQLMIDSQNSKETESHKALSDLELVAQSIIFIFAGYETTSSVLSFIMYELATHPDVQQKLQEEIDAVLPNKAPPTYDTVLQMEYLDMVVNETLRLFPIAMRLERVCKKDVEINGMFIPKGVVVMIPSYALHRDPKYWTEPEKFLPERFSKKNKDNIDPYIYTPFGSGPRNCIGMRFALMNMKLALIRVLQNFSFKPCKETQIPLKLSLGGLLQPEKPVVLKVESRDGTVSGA
# Method in brief: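 Steps: enzyme/substrate mix dispensed; compound added, 10 min RT; NADPH regeneration solution added, 60 min RT; luciferin detection buffer stops reaction; 20 min later luminescence measured.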
# [29] = biological target: Nuclear receptor ROR-gamma (Homo sapiens) (UniProt P51449); experiment: qHTS assay for small molecule antagonists of the retinoid-related orphan receptor gamma (ROR-gamma) signaling pathway (AID 651802); further: series mostly up to about 92 µM; nearly all actives have a fitted effect of over 60% in size
# Sequence of Nuclear receptor ROR-gamma (Homo sapiens) (P51449 whole entry, looked up): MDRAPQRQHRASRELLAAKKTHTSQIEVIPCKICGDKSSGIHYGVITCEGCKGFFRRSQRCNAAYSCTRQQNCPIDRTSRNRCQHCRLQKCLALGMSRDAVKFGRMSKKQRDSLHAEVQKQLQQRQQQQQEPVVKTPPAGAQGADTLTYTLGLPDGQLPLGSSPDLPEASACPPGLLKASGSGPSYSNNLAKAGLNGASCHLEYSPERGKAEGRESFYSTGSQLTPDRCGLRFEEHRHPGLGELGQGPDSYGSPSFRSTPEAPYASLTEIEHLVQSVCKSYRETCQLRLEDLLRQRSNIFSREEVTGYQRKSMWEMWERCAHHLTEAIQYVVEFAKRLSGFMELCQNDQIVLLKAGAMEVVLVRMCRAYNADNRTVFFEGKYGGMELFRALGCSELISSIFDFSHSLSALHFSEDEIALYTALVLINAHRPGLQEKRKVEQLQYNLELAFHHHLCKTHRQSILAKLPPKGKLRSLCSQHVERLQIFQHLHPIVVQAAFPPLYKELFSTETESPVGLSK
# Method in brief: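 CHO cells carrying TET-inducible ROR-gamma and an ROR response element–luciferase reporter were exposed to compound, then induced with doxycycline. After 16hr at 37C, luminescence was read; lower signal indicates antagonism.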
smiles,measurement,setting,value
CC(C1CC1)C(O)(Cn1cncn1)c1ccc(Cl)cc1 (stereo not drawn),outcome,[1],inactive
same,max response,[2],49.1%
same,Potency,[3],inactive
same,Potency,[4],inactive
same,outcome,[5],inactive
same,max response,[6],4.53%
same,Potency,[7],inactive
same,Potency,[8],inactive
same,max response,[9],-3.3%
same,max response,[10],-4.42% (inactive)
same,activity change % (negative = inhibition),[11],-18.1% (inactive)
same,activation,[12],-2.39% (inactive)
same,activation,[13],-1.89% (inactive)
same,activation,[14],1.13% (inactive)
same,max response,[15],-1.34% (inactive)
same,Potency,[16],inactive
same,max response,[17],-0.0614% (inactive)
same,max response,[18],-14% (inactive)
same,Potency,[19],inactive
same,outcome,[20],inactive
O=C1NC(=O)N(c2ccccc2)C(=O)/C1=C/c1ccc([N+](=O)[O-])s1,Potency,[21],26.7 µM (active)
same,Potency,[22],20 µM (active)
same,Potency,[23],inactive
same,outcome,[24],inactive
same,Potency,[25],19 µM (active)
same,Potency,[26],30.1 µM (active)
CN1C(=O)NC(=O)/C(=C\C=C\c2ccccc2[N+](=O)[O-])C1=O,Potency,[23],inactive
CN1C2CCC1/C(=C/c1ccccn1)C(=O)/C2=C\c1ccccn1,Potency,[23],inactive
CC(C)n1c(O)c(C2c3cc(Cl)ccc3Oc3[nH]c(=O)n(C(C)C)c(=O)c32)c(=O)[nH]c1=O (stereo not drawn),Potency,[23],inactive
C=C/C=C/CC1=C(C)[C@@H](OC(=O)[C@@H]2[C@@H](/C=C(\C)C(=O)OC)C2(C)C)CC1=O (tested in a mixture with another compound),Potency,[27],inactive
Cc1ccc(N)cc1[N+](=O)[O-],Potency,[28],inactive
same,outcome,[1],inactive
Cc1ccccc1N1C(=O)NC(=O)/C(=C\c2cnn(-c3ccccc3)c2)C1=O,Potency,[23],inactive
OCC(CBr)(CBr)CBr,outcome,[1],inactive
same,Potency,[29],inactive
Cc1cccc(C)c1,outcome,[1],inactive
same,Potency,[29],inactive
c1ccc2c(c1)ccc1ncccc12,Potency,[28],inactive
same,outcome,[1],inactive
same,Potency,[29],inactive
N#CC(Br)(Br)C(N)=O,outcome,[5],inactive
same,max response,[6],6.67%
same,Potency,[7],inactive
same,activation,[14],-0.328% (inactive)
same,max response,[15],-5.1% (inactive)
same,Potency,[16],inactive
same,Potency,[19],inactive
same,outcome,[20],inactive

# Source: PubChem BioAssay (NCATS)
